From PubChem BioAssay
In the library only some 2.9% were active in any assay of this set; here they are far more common.
EPAC1 ag val: human EPAC1 agonism, validation | EPAC1 Rap1b BODIPY-GDP exchange, fluorescence | Potency, µM, for inactives: max response, positive = active, actives largely listed as activators | 16,000 compounds, 1% hits; further: nearly all actives have a fitted effect of over 70% in size
EPAC2 antag: human EPAC2 antagonism, validation | Potency, µM (series often up to 112 µM), without a hit: at the top dose activity, negative = inhibition, hits mostly inhibitors | 16,000 compounds, 1.7% hits | EPAC2 Rap1B BODIPY-GDP exchange, fluorescence;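 further: 100% = activation by cAMP agonist control; nearly all actives have a fitted effect of over 40% in size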
Target sequence (Q8WZA2 whole entry, looked up): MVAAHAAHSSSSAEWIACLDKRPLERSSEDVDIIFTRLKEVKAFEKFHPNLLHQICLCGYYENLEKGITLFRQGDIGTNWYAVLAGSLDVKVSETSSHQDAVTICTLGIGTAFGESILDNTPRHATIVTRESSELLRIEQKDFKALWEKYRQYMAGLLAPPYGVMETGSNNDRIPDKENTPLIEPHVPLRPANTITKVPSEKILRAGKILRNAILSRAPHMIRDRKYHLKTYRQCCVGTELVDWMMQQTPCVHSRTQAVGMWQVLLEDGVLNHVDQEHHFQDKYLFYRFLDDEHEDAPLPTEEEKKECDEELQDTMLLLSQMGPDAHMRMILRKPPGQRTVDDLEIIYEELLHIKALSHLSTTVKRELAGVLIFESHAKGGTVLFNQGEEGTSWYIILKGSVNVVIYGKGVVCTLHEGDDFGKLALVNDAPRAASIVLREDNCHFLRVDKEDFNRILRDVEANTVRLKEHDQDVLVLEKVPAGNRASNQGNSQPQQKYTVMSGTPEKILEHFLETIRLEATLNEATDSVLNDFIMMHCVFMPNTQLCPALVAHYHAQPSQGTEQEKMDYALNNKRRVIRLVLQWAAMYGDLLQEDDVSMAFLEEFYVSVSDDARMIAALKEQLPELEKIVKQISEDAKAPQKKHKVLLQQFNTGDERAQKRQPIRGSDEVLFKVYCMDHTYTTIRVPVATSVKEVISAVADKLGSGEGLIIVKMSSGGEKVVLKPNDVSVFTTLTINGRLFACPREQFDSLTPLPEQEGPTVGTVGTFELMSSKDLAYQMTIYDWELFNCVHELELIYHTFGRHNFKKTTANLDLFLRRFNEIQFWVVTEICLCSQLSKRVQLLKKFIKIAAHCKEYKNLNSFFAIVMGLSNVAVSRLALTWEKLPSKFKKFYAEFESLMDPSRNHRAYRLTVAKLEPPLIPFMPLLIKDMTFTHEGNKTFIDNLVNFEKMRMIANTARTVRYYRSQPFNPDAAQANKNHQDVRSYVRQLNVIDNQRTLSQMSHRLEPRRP
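Fluorescent exchange read-out: 100 nM EPAC2 with 250 nM RAP1B–BODIPY-GDP and 50 uM GDP; BODIPY-GDP release lowers fluorescence. Read at 480/540 nm every 5 min for 30 min at room temperature; normalized to 6.5 mM cAMP.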
Numbers without * were called inactive; ? = inconclusive; ! = not active in a repeat; [ ] = another dose, or the depositor's remark. The call rests on the fitted dose curve; in most records, active means well fitted curve in the direction sought with a large enough effect; inconclusive means small, poorly fitted or top-dose-only effect, or another doubt; inactive means no such curve, though single readings can be large; an effect the other way counts as inactive or inconclusive. Unless noted, on the % scale 0 is the no-effect control and ±100 the full control effect; potency means the concentration at half of the fitted maximal effect.

SMILES | EPAC1 ag val | EPAC2 antag
O=c1c(-c2ccc(F)c(F)c2)nc2cncnc2n1Cc1ccccc1Cl | 100µM* | ?
COc1ccc(C(=O)N2CCC3(CCCN(Cc4cc(C(F)(F)F)cc(C(F)(F)F)c4)C3)CC2)cc1 | -78% | 35µM*
CCCCC/C=C\C/C=C\C/C=C\C/C=C\CCCC(=O)O | -17% | ?
CCCCCCCCCCCCCCCC(=O)O[C@H]1[C@@H](O)[C@@H](O)[C@@H]([C@H](NC(=O)[C@@H]2C[C@@H](CCC)CN2C)[C@H](C)Cl)O[C@@H]1SC | -195% | -5%
C[C@@]12CCC3c4ccc(O)cc4CCC3C1CCC2O (some centres not stated) | 10% | -20%
COC(=O)Nc1nc2ccc(C(=O)c3ccccc3)cc2[nH]1 | -26% | -11%[56.6 µM]
Cc1cccc2cc(CNCCCN3CCCC3=O)c(N3CCN4CCCC4C3)nc12 (configuration not stated) | 13% | -27%
COC(=O)Nc1nc2ccc(C(=O)c3cccs3)cc2[nH]1 | -3% | 79µM*!
COc1ccc(C(=O)N2CCC[C@@]3(CCN(Cc4ccncc4)C3)C2)cc1 | -51% | -4%
COc1ccc(/C=C/C(=O)c2cc(O)ccc2O)cc1 | 9% | ?
COc1ccc(C(=O)N2CCC[C@@]3(CCN(Cc4cc(C(F)(F)F)cc(C(F)(F)F)c4)C3)C2)cc1 | -109% | 14µM*
CC(=O)OC1CC[C@]2(C)C(CC[C@@]3(C)C2C(=O)C=C2C4C(C)C(C)CC[C@@]4(C(=O)O)CCC23C)C1(C)C (some centres not stated) | -189% | -20%
CC(=C\c1ccccc1)/C=C1/SC(=S)N(CC(=O)O)C1=O | -31% | ?
CC[C@@H](C)[C@H](N)C(=O)O | -24% | 7%
CN(C)C(=O)c1ccc(-c2nc(N(C)Cc3ccco3)c3ccccc3n2)cc1 | ? | -21%
COc1cc(-c2coc3cc(O[C@H]4OC(CO)C(O)C(O)C4O)c(OC)c(O)c3c2=O)cc(O)c1OC (some centres not stated) | 20% | -7%
Cc1noc(C)c1-c1nc(N(C)Cc2ccco2)c2ccccc2n1 | ? | 20µM*
Cc1ccc2nccc(/C=C/c3ccc(N(C)C)cc3)c2c1 | 112µM* | 66%
Cc1ccc(SC[C@H](C)CN2CC[C@H](C)CCC2=O)cc1 | -43% | ?
O=C(O)c1ccccc1Nc1ccccc1 | -2% | -11%
CC(=O)Nc1cc(C(=O)N2CC3(C)CC2CC(C)(C)C3)cc2ncn(CCc3ccccn3)c12 (configuration not stated) | -2% | -1%
CCCc1c(OCCCOc2ccc(OCC(=O)O)cc2)ccc(CC=O)c1O | -31% | 45µM*
CC(C)(CO)Cc1cc(C(C)(C)C)c(O)c(C(C)(C)C)c1 | 4% | 56µM*!
CC1CC(=O)NN=C1c1ccc(NCC(C)(C)NCC(O)COc2cc(Cl)ccc2C#N)cc1 (configuration not stated) | ? | 5%
CC[N+](CC)(CC)c1ccc(/C=C/c2ccnc3ccccc23)cc1 | -58% | ?
SMILES | EPAC1 ag val | EPAC2 antag
C/C1=C2N=C(/C=C3N=C(/C(C)=C4\[N-][C@@](C)([C@@H]5N=C1[C@](C)(CCC(=O)NCC(C)OP(=O)(O)O[C@H]1[C@@H](O)[C@@H](n6cnc7cc(C)c(C)cc76)O[C@@H]1CO)[C@H]5CC(N)=O)[C@@](C)(CC(N)=O)[C@@H]4CCC(N)=O)[C@@](C)(CC(N)=O)[C@@H]\3CCC(N)=O)C(C)(C)[C@@H]/2CCC(N)=O.CC(=O)O.[Co] (some centres not stated) | -44% | 79µM*
Cc1ccccc1-c1ccc(CN2CCc3nnc(C(NS(C)(=O)=O)C(C)C)n3CC2)cc1 (configuration not stated) | -8% | ?
CC(C)N=C(N)/N=C(\N)Nc1ccc(Cl)cc1 | -17% | -10%[56.6 µM]
CCCCOc1ccc(CC(=O)NO)cc1 | ? | -10%[56.6 µM]
CN(C)c1ccc(-c2nc(N(C)Cc3ccco3)c3ccccc3n2)cc1 | ? | -16%
CCCCC[C@H](O)CC(=O)CCc1ccc(O)c(OC)c1 | -9% | -28%[151 µM]
COC(=O)C1CCCCN1Cc1nc(N2CCCN(C(C)=O)CC2)c2ccccc2n1 (configuration not stated) | -4% | -1%
COc1ccc(CNc2ccnc(-c3cccc(C#N)c3)n2)c(OC)c1 | 112µM* | -51%
Cc1cn([C@H]2C[C@H](F)[C@@H](CO)O2)c(=O)[nH]c1=O | -6% | -9%
CC(C)=CCc1c2c(c3occ(-c4ccc(O)c(O)c4)c(=O)c3c1O)C=CC(C)(C)O2 | -151% | 25µM*
c1ccc(-c2onc(-c3ccco3)c2-c2ccc3[nH]ccc3c2)cc1 | 112µM* | ?
CO[C@@H]1[C@@H](O[C@@H]2O[C@H](C)[C@@H](O[C@H]3C[C@@](C)(O)[C@@H](O)[C@H](C)O3)[C@H](N(C)C)[C@H]2O)[C@@H](CC=O)C[C@@H](C)[C@@H](O[C@@H]2CC[C@H](N(C)C)[C@@H](C)O2)/C=C/C=C/C[C@@H](C)OC(=O)C[C@H]1OC(C)=O | 10% | 42%
CCCC(=O)O[C@]1(C(=O)COC(=O)CC)[C@@H](C)C[C@H]2[C@@H]3CCC4=CC(=O)C=C[C@]4(C)[C@@]3(F)[C@@H](O)C[C@@]21C | -35% | -5%
COC(=O)N1CCC2(CCCN(Cc3cc(C(F)(F)F)cc(C(F)(F)F)c3)C2)CC1 | -28% | -25%
O=C1CC(c2ccc(O)cc2)Oc2ccccc21 (configuration not stated) | -12% | ?
CN(C)c1ncc2nc(-c3cccs3)c(=O)n(C3CC3)c2n1 | 100µM* | 63%
CC(C)[C@@H]1CC[C@@H](C)C[C@H]1OC(=O)c1ccccc1O | -6% | 4%
COc1cccc(Nc2ncc3nc(-c4cccs4)c(=O)n(CCC#N)c3n2)c1 | ? | 3%
Cc1cc(N(C)C)cc(C)c1/C=C/c1ccnc2ccccc12 | 100µM* | -23%
O=C(c1ccnc(-n2cnnn2)c1)N1CCOc2ccc(C(O)CCc3ccccc3)cc2C1 (configuration not stated) | 16% | -9%
COc1ccc2c(=O)c(OC)c(-c3ccccc3)oc2c1 | -8% | 11µM*
CC(O)(COc1ccccc1)c1ccc2c(c1)CN(Cc1cccn1-c1ccccn1)CCO2 (configuration not stated) | -5% | -16%
Cc1nnsc1C(=O)NCC1Cc2cccc(-c3ncccn3)c2O1 (configuration not stated) | -1% | -26%
NCCCC[C@H](NC(=O)[C@@H]1CCCN1C(=O)[C@@H]1CSSC[C@H](N)C(=O)N[C@@H](Cc2ccc(O)cc2)C(=O)N[C@@H](Cc2ccccc2)C(=O)N[C@@H](CCC(N)=O)C(=O)N[C@@H](CC(N)=O)C(=O)N1)C(=O)NCC(N)=O | -5% | -12%
CC(=O)Oc1ccc(C(c2ccc(OC(C)=O)cc2)c2ccccn2)cc1 | -44% | 18µM*
SMILES | EPAC1 ag val | EPAC2 antag
CC(C)(CO)[C@@H](O)C(=O)NCCCC(=O)O | -1% | -17%
CN1CCN(CCCN2c3ccccc3Sc3ccc(Cl)cc32)CC1 | 14% | 35µM*!
Brc1c(Br)c(Br)c2n[nH]nc2c1Br | -25% | 40µM*
Cc1nn(-c2ccc(F)cc2)c(C)c1CNC(=O)c1ccc(-n2cc(NC(=O)c3ccoc3)cn2)cc1 | -14% | -16%
C=CC(C1=CC(=O)C(OC)=CC1=O)c1ccc(OC)cc1 (configuration not stated) | -18% | ?
COc1cc(C=C2CCC/C(=C\c3ccc(O)c(OC)c3)C2=O)ccc1O | ? | -2%
Cc1cnc(SCC2CCCO2)nc1C1CCCN(Cc2cc3c(cc2Cl)OCO3)C1 (configuration not stated) | -4% | -14%
O=c1cnc2cnc(Oc3cccc(Cl)c3)nc2n1Cc1ccc(F)cc1 | 8% | 10µM*
COc1ccc(-c2nc3cnc(Nc4cccc(OC)c4)nc3n(CCC#N)c2=O)cc1 | 100µM* | 3%
CCC(=O)OCC(=O)[C@@]1(OC(=O)CC)[C@H](C)C[C@H]2[C@@H]3CCC4=CC(=O)C=C[C@]4(C)[C@@]3(F)[C@@H](O)C[C@@]21C | 25% | ?
CN(C)c1ccc(/C=C/N2C=CCc3c2ccc2ccccc32)cc1 | -15% | ?
N[C@H](C(=O)O)C(O)C(O)C(O)CO (some centres not stated) | 112µM* | -20%
